# From the supplement of paper PMC7057948, “A genome-wide approach for identification and characterisation of metabolite-inducible systems” (Nature Communications, 2020)
# What was measured:
# Experiment in all cases: relative induction of RFP reporter vs primary effector (background-corrected); higher = stronger activation of the biosensor
# Conditions in all cases: inducer concentration 5 mM; 6 h; Cupriavidus necator H16; minimal medium + 0.4% gluconate
# [1] = system: AcoR/P_H16_RS19445 acetoin biosensor (pEH052)
# Method: (§1)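 C. necator H16 strains, each carrying one of 21 transcription factor/inducible promoter–mRFP biosensor plasmids, were grown in minimal medium in 96-well plates (robotic platform). Each was exposed to 46 structurally or metabolically related compounds at 5 mM at 30 °C. OD-normalised RFP fluorescence was read 6 h later and expressed as relative induction (%) = 100 × (FL compound − FL uninduced)/(FL primary inducer − FL uninduced); mean of n=4.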
# [2] = system: AraC/P_araBAD L-arabinose biosensor (pEH176)
# Method: as §1
# [3] = system: BenM/P_H16_RS09790 benzoate biosensor (pEH148)
# Method: as §1
# [4] = system: FdsR/P_H16_RS03165 formate biosensor (pEH134)
# Method: as §1
# [5] = system: GabR/P_H16_RS23655 GABA biosensor (pEH256)
# Method: as §1
# [6] = system: HpdR/P_H16_RS18295 3-hydroxypropanoate biosensor (pEH010)
# Method: as §1
# [7] = system: KynR/P_H16_RS14030 L-kynurenine biosensor (pEH136)
# Method: as §1
# [8] = system: NahR/P_H16_RS08125 salicylate biosensor (pEH042)
# Method: as §1
# [9] = system: OapR/P_H16_RS01330 beta-alanine biosensor (pEH147)
# Method: as §1
# [10] = system: PcaQ/P_H16_RS30145 3,4-dihydroxybenzoate biosensor (pEH161)
# Method: as §1
# [11] = system: PhgR/P_H16_RS05530 phenylglyoxylate biosensor (pEH155)
# Method: as §1
# [12] = system: PhhR/P_H16_RS18365 L-phenylalanine biosensor (pEH137)
# Method: as §1
# [13] = system: SauR/P_H16_RS13695 sulfonatoacetate biosensor (pEH157)
# Method: as §1
# [14] = system: TtdR/P_H16_RS10665 tartrate biosensor (pEH083)
# Method: as §1
# [15] = system: XdhR/P_H16_RS05055 xanthine biosensor (pEH154)
# Method: as §1
# [16] = system: heterologous inducible system pEH002 (rhamnose/acrylate/cumate/itaconate set)
# Method: as §1
# [17] = system: heterologous inducible system pEH020 (rhamnose/acrylate/cumate/itaconate set)
# Method: as §1
# [18] = system: heterologous inducible system pEH040 (rhamnose/acrylate/cumate/itaconate set)
# Method: as §1
# [19] = system: heterologous inducible system pEH086 (rhamnose/acrylate/cumate/itaconate set)
# Method: as §1
# [20] = system: BadR/P_H16_RS27200 cyclohexanecarboxylate biosensor (pEH159)
# Method: as §1
# 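Note: RFP excited at 585 nm with emission read at 620 nm, culture medium blanks subtracted from fluorescence and absorbance prior to normalisation.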
Compound,relative induction of RFP reporter [1] [%],relative induction of RFP reporter [2] [%],relative induction of RFP reporter [3] [%],relative induction of RFP reporter [4] [%],relative induction of RFP reporter [5] [%],relative induction of RFP reporter [6] [%],relative induction of RFP reporter [7] [%],relative induction of RFP reporter [8] [%],relative induction of RFP reporter [9] [%],relative induction of RFP reporter [10] [%],relative induction of RFP reporter [11] [%],relative induction of RFP reporter [12] [%],relative induction of RFP reporter [13] [%],relative induction of RFP reporter [14] [%],relative induction of RFP reporter [15] [%],relative induction of RFP reporter [16] [%],relative induction of RFP reporter [17] [%],relative induction of RFP reporter [18] [%],relative induction of RFP reporter [19] [%],relative induction of RFP reporter [20] [%]
O=C(O)c1cccnc1 [nicotinate],-2.26,0.00152,1.95,113,-1.65,0.0215,-0.289,0.0131,-0.669,-0.0619,-0.587,-0.498,0.0909,-0.44,0.0721,0.0144,-1.31,-1.49,0.0778,
C[C@H](N)C(=O)O [L-alanine],-2.72,-0.0291,-0.053,-2.12,-2.55,-0.329,-0.519,0.00167,-0.209,-0.263,-0.259,-0.741,-0.0427,-0.256,-0.737,-0.00357,-1.6,-1.7,-0.23,
Oc1ccc(O)cc1 [hydroquinone],4.27,0.188,0.0575,11.3,8.11,1.65,1.53,0.108,0.00669,0.229,1.56,2.24,0.207,1.2,0.708,0.0465,-0.0999,2.73,0.735,
O=C(O)C(O)c1ccccc1 (stereo unspecified) [mandelic acid],4.07,0.0229,0.175,1.81,1.32,0.0419,-0.345,-0.000243,0.364,0.0192,-0.332,-0.406,0.0426,-0.395,-0.0998,0.0137,0.769,1.17,0.563,
OC[C@@H](O)[C@@H](O)[C@H](O)[C@H](O)CO [D-mannitol],4.32,-0.00626,0.00493,-0.914,-0.506,-0.0887,0.488,0.0228,-0.205,0.0552,-0.267,0.344,0.0255,0.195,-0.267,-0.000622,-0.0264,0.166,0.0103,
"NC(C(=O)O)c1ccccc1 (racemic) [D,L-2-phenylglycine]",2.41,-0.0373,0.0272,5.96,-1.88,0.893,-0.416,0.0395,0.858,0.145,1.69,-0.209,-0.00851,0.176,0.377,0.012,3.29,0.705,0.876,
N[C@@H](CC(=O)O)C(=O)O [L-aspartate],-1.54,-0.0179,-0.0325,3.34,-1.17,-0.138,-0.00294,0.0255,0.356,-0.0549,-0.232,0.437,0.0772,-0.474,-0.175,0.02,-0.78,-1.36,0.389,
Oc1ccccc1O [catechol],1.82,-0.00935,9.72,-2.57,3.82,0.415,0.704,0.0978,-1.89,0.794,0.769,-0.0234,0.114,2.09,0.259,0.0302,-0.684,4.75,-0.178,
NCC(=O)O [glycine],-0.038,-0.0181,0.0164,-5.21,0.401,-0.178,0.211,0.0163,-0.454,0.00408,-0.415,-0.384,0.0965,0.812,-0.0501,0.0153,-0.252,0.354,0.274,-0.419
Oc1cccc(O)c1 [resorcinol],1.11,-0.0083,0.0215,3.2,-1.35,-0.13,-0.206,0.04,-1.51,-0.109,0.115,0.365,0.0138,1.74,-0.161,-0.00943,-0.947,0.407,-0.0428,
O=S(=O)(O)CCO [isethionate],-1.41,-0.00384,-0.0202,-5.83,-2.12,-0.0757,0.0938,0.0152,-0.424,6.61,-0.518,-0.0754,1.56,2.47,-0.627,0.0178,-1.34,-1.22,-0.0664,
O=C(O)CNC(=O)c1ccccc1 [N-benzoylglycine],-2.37,-0.0115,21.2,40.1,-0.301,-0.376,0.0257,0.0182,-1.12,-0.215,-0.146,-0.604,-0.018,-0.285,-0.852,-0.00397,-2.44,-1.84,-0.117,
N[C@@H](Cc1c[nH]c2ccccc12)C(=O)O [L-tryptophan],-1.3,0.00791,-0.0226,34.8,-1.31,-0.00554,65.7,0.00282,-0.39,-0.161,-0.235,1.21,0.0508,-0.293,-0.684,0.00955,-1.17,-1.03,-0.228,
Cn1cnc2c1c(=O)[nH]c(=O)n2C [theobromine],0.603,0.0327,0.0104,3.33,-2.07,0.0941,1.51,0.0192,0.977,-0.0479,0.316,1.05,-0.00533,0.646,0.45,0.0324,-0.957,0.453,0.597,
NCCS(=O)(=O)O [taurine],-0.255,-0.0412,-0.0223,-0.473,-1.59,-0.142,-0.215,0.0156,0.934,3.14,-0.395,-0.387,2.29,0.0679,-0.494,0.00496,-0.468,-0.555,0.38,
